Assay results from PubChem BioAssay (NCATS).
Active and inactive are the calls of the source.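 The calls were made as follows: active = calcium activation more than 3 SD above the typical response in the agonist read; inactive = the rest.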

Molecular target: Thyrotropin-releasing hormone receptor (Homo sapiens) (UniProt P34981)
Experiment: qHTS for Small Molecule Agonists and Allosteric Enhancers of Human TRH Receptor: Validation Screen for Agonists (AID 493127);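 also: intracellular calcium rise by fluo-8 fluorescence before TRH EC20 addition; 0% is about no effect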
Settings: TRH receptor agonist cell assay; at 2 µM; hits give high values
Description: NIH Chemical Genomics Center [NCGC]
NIH Molecular Libraries Probe Centers Network [MLPCN]
Assay Submitter (PI): Marvin Gershengorn
This project aims to identify small drug-like molecules that activate (agonists) the thyrotropin releasing hormone (TRH) receptor (TRHR) or enhance its TRH-stimulated activity (allosteric enhancers). TRHR, a drug-accessible cell surface receptor expressed in specific brain regions, and its ligand TRH have been implicated in several central nervous system disorders, including depression and anxiety. Small molecule TRHR agonists or allosteric enhancers that are metabolically stable and able to cross the blood-brain barrier might serve as probes to elucidate the roles of brain TRH receptors in animal models, and might be valuable as lead compounds for the development of drugs to treat patients with central nervous system disorders.
Upon TRHR-Gq activation in TRHR cells, intracellular calcium is released from stores in the endoplasmic reticulum. […] This validation screen measures compound-induced activation of calcium release.
For the HTS assay freshly prepared cells are plated at a density of 2000/well in 3 ul of complete DMEM medium containing 10% serum in 1536-well plates and cultured over night at 37 C in a humidified incubator with 5% CO2. The next day, 2 ul of a no wash calcium dye (ABD Bioquest) was added to the cells and plates were incubated at room temperature for 1 hour. For the assay, assay plates were loaded into the FDSS kinetic plate reader. A 10 cycle (1 second/cycle) baseline measurement is taken and then the FDSS online 1536 pintool delivers 23 nl of compound library (as well as TRH controls) to the plate. The plate is measured for kinetically at 1 cycle/sec for 180 seconds and is considered to be the agonist portion of the assay (eg, compounds which activate a positive calcium response during this portion are flagged as potential agonists). Following the 180 second read, 1 ul of either an EC20 (positive modulation assay) is delivered by an onboard pipette head. Measurements are taken kinetically for an additional 180 seconds.
TRHR FDSS Screening Protocol
1. Reagent, 3 uL 2000 cells/well 1536 TC treated Black plate in media containing 10% FCS
2. Time, 18 hours, 33.5C 5% CO2 (cells grown at 37C)
3. Reagent, 2 uL ABD fluo-8 Ca dye
4. Time, 30 min-1.5hrs hours, Room temp (6 plates/batch)
5. Detector, EX 480/EM 530C, FDSS 10 cycles baseline (1sec/cycle)
6. Compound, 23 nL of stock solution from library
7. Detector, EX 480/EM 530C, FDSS 230 cycles (1sec/cycle) Agonist mode
8. Compound, 1 ul EC20 of TRH made up in HEPES HBSS, 10 nM final
9. Detector, EX 480/EM 530C, FDSS 100 cycles (1sec/cycle) Potentiator mode

Sequence of Thyrotropin-releasing hormone receptor (Homo sapiens) (P34981 whole entry, looked up): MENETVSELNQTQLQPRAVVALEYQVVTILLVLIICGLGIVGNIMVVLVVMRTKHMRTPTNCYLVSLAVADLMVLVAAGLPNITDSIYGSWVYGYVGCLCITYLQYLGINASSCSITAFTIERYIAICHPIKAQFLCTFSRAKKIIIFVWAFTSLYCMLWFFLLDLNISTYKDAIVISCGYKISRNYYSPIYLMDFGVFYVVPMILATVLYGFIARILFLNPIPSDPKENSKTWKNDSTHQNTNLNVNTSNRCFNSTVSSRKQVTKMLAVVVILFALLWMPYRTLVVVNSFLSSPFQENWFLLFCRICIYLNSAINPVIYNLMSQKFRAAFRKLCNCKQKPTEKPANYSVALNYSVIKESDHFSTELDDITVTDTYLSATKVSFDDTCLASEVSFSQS

**Q.** `O=C1c2c(O)cc(O)cc2OC(c2ccc(O)c(O)c2)C1O` (stereo not given) was tested. Which activation did it give?
**A.** Its activation is 0% (inactive).

**Q.** Which activation does the source give for `O=c1c(O)c(-c2ccc(O)cc2O)oc2cc(O)cc(O)c12` here?
**A.** The activation was 0.938% (inactive).

**Q.** `CN(C)CCCC1(c2ccc(F)cc2)OCc2cc(C#N)ccc21` (stereo not given) was tested. Which activation did it give?
**A.** Its activation is 3.31% (inactive).

**Q.** With `C[C@@H](N)C1CCC(C(=O)Nc2ccncc2)CC1` (stereo not given in full) as the compound, how does the activation read?
**A.** The activation was 1.06% (inactive).

**Q.** With `NCCCCNCCCN` as the compound, how does the activation read?
**A.** The activation was -0.0625% (inactive).

**Q.** For `O=C1NC(=O)C(c2ccccc2[N+](=O)[O-])=C1Nc1ccc(O)c(Cl)c1`, which activation is on record?
**A.** The activation was 1.69% (inactive).

**Q.** `COc1cc2nc(N3CCN(C(=O)C4CCCO4)CC3)nc(N)c2cc1OC` (stereo not given) was tested. Which activation did it give?
**A.** Its activation is 0.562% (inactive).

**Q.** With `NC(=NCc1ccccc1)NC(=O)c1nc(Cl)c(N)nc1N` as the compound, how does the activation read?
**A.** Its activation is 0.438% (inactive).

**Q.** `Cc1nc2n(c(=O)c1CCN1CCC(c3noc4cc(F)ccc34)CC1)CCCC2` was tested. Which activation did it give?
**A.** Its activation is 0.938% (inactive).

**Q.** How did the activation turn out when `Nc1nc(OCc2ccccc2)c2[nH]cnc2n1` was run?
**A.** The activation was -2.94% (inactive).

**Q.** For `CC(C)c1ccc2c(c1)c(SC(C)(C)C)c(CC(C)(C)C(=O)O)n2Cc1ccc(Cl)cc1`, which activation is on record?
**A.** Its activation is 1.38% (inactive).

**Q.** Which activation does the source give for `Cc1c(OCC(F)(F)F)ccnc1CS(=O)c1nc2ccccc2[nH]1` (stereo not given) here?
**A.** The activation was 4.38% (inactive).

**Q.** `Cc1cc(O)c2c(c1)C(=O)c1cc(O)cc(O)c1C2=O` was tested. Which activation did it give?
**A.** The activation was 10.2% (inactive).

**Q.** How did the activation turn out when `OC(CN1CCN(c2cccc(Cl)c2)CC1)C(c1ccccc1)c1ccccc1` (stereo not given) was run?
**A.** Its activation is 2.44% (inactive).

**Q.** For `O=c1cc(N2CCOCC2)oc2c(-c3ccccc3)cccc12`, which activation is on record?
**A.** Its activation is -3.19% (inactive).

**Q.** How did the activation turn out when `CCN(CC)C(=S)SSC(=S)N(CC)CC` was run?
**A.** Its activation is 4% (inactive).

**Q.** Which activation does the source give for `CNC[C@H](O)c1ccc(O)c(O)c1` here?
**A.** The activation was 0.875% (inactive).

**Q.** `CC(=O)O[C@H]1C(=O)[C@@]2(C)C([C@H](OC(=O)c3ccccc3)[C@]3(O)C[C@H](OC(=O)[C@H](O)[C@@H](NC(=O)c4ccccc4)c4ccccc4)C(C)=C1C3(C)C)[C@]1(OC(C)=O)CO[C@@H]1C[C@@H]2O` (stereo not given in full) was tested. Which activation did it give?
**A.** Its activation is 0.562% (inactive).

**Q.** `O=C1c2ccccc2-c2n[nH]c3cccc1c23` was tested. Which activation did it give?
**A.** The activation was 0.75% (inactive).

**Q.** With `Oc1ccc(-c2nc(-c3ccc(F)cc3)c(-c3ccncc3)[nH]2)cc1` as the compound, how does the activation read?
**A.** Its activation is -3.81% (inactive).

**Q.** How did the activation turn out when `COc1ccccc1N1CCN(CCN(C(=O)C2CCCCC2)c2ccccn2)CC1` was run?
**A.** The activation was -4.06% (inactive).

**Q.** How did the activation turn out when `CC1(C)C(=O)N(CCN2CCC(C(=O)c3ccc(F)cc3)CC2)c2ccccc21` was run?
**A.** The activation was 3.12% (inactive).

**Q.** With `O=c1ccc2ccc(O)c(O)c2o1` as the compound, how does the activation read?
**A.** Its activation is -0.188% (inactive).

**Q.** `O=Nc1c(-c2c(O)[nH]c3cc(Br)ccc23)[nH]c2ccccc12` was tested. Which activation did it give?
**A.** Its activation is -8.62% (inactive).

**Q.** How did the activation turn out when `O=C(NCC1CCCCN1)c1cc(OCC(F)(F)F)ccc1OCC(F)(F)F` (stereo not given) was run?
**A.** Its activation is -4.44% (inactive).

**Q.** With `O=C(CCc1ccc(O)cc1)c1c(O)cc(O)cc1O` as the compound, how does the activation read?
**A.** The activation was 1.75% (inactive).

**Q.** With `O=C(O)c1cccnc1Nc1cccc(C(F)(F)F)c1` as the compound, how does the activation read?
**A.** Its activation is 1.5% (inactive).

**Q.** `CC1(C)NC(=O)N(c2ccc([N+](=O)[O-])c(C(F)(F)F)c2)C1=O` was tested. Which activation did it give?
**A.** The activation was -3.25% (inactive).

**Q.** With `Cc1cccc(C#Cc2ccccc2)n1` as the compound, how does the activation read?
**A.** The activation was -5.31% (inactive).

**Q.** With `O=c1c(O)c(-c2cc(O)c(O)c(O)c2)oc2cc(O)cc(O)c12` as the compound, how does the activation read?
**A.** The activation was 1.38% (inactive).
